Our source for the inhibition values is PubChem BioAssay.

A word on the inhibition: it is the relative decrease from the control value, in per cent.

Unmarked numbers belong to inactive results. The rule behind the calls is not given here.

Sequence of Pantothenate synthetase (Mycobacterium tuberculosis (strain ATCC 25618 / H37Rv)) (P9WIL5 whole entry, looked up): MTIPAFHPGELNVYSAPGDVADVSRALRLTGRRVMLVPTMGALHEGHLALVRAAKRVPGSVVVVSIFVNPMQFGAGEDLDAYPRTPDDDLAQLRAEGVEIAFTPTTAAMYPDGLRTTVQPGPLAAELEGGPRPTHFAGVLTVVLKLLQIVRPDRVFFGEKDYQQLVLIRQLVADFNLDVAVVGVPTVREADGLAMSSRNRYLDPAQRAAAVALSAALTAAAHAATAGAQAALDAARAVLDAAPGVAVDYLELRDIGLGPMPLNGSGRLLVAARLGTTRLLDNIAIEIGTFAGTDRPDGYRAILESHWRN

This experiment concerns the target Pantothenate synthetase (Mycobacterium tuberculosis (strain ATCC 25618 / H37Rv)) (UniProt P9WIL5). The experiment can be described thus: Coupled enzyme confirmation of inhibitors against recombinant Mtb PanC (AID 375).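 Note: 0% = full reaction with vehicle and 100% = no enzyme background.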 The following applies: coupled enzyme assay; at 10 µM, active compounds read high.
Turning to `CS(=O)(=O)N(CC(=O)N1CCN(c2cccc(Cl)c2)CC1)C1CCCCC1`, the inhibition is 0%. As to `COC(=O)CCN1CCC(C(N)=O)CC1`, the inhibition was 1%. The result for `CC(=O)Nc1ccc(S(=O)(=O)N2CCN(C(=O)CCC3CCCC3)CC2)cc1` reads 0%. With `COc1ccccc1CN1CCCC(C(=O)N(C)Cc2ccccc2)C1` (stereo not drawn) the figure was 0%; with `COC(=O)c1ccccc1NC(=O)c1ccc(-c2ccccc2F)o1`, 0%; with `Cc1onc(-c2ccccc2Cl)c1C(=O)Nc1cccnc1`, 5%.

For `CN(CCCNC(=O)c1cn(C)c2ccc(S(=O)(=O)N(C)C)cc2c1=O)c1ccccc1`, the inhibition was 4%. With `c1ccc(Cn2nnnc2CN2CCCC2)cc1` the figure was 0%; with `CCCCN1C[C@H](O)[C@@H](O)[C@H](O)[C@H]1CO`, 0%. With `N#CCCCCn1c(-c2cncs2)nc2ccccc21` the figure was 0%; with `CCOC(=O)c1c(NC(=O)CSc2nc3c(c(=O)n(C)c(=O)n3C)n2C(C)C)sc(C)c1C`, 10%; with `CN1CCCN(C(c2ccccc2)c2ccc(Cl)cc2)CC1` (stereo not drawn), 0%. The result for `c1nc(NCC2(N3CCOCC3)CCCCC2)c2ccsc2n1` reads 0%; that for `COCCn1c(COc2ccc(Cl)cc2)nnc1SCC(N)=O`, 0%; that for `NNC(=O)c1ccncc1`, 0%.

Take `O=C(CCn1c(=O)sc2ccccc21)NC1=NCCS1`: the inhibition is 3%.

For the compound `COC(=O)c1[nH]c2cc(OC)ccc2c1NC(=O)CCN1CCCCC1`, the inhibition was 1%. With `CCOc1ccc(N2CC(C(=O)Nc3ccccc3OC)CC2=O)cc1` (stereo not drawn) the figure was 0%.
